# Of roughly 7,900 targets only a part is listed; those with a hit were picked by preference. About 0.6% of all pairs of compound and target were hits. Values without a mark were called inactive.
# Legend:
# Test in all cases: log2 fold change, soluble protein after heating vs DMSO (PISA); higher = thermal stabilisation; K562 cells, 10 uM, 30 min; active = over 0.2 and 3.5 SD of the protein, either way, in both replicates (recomputed)
# IRAK-1-4 Inhibitor I = compound: C1COCCN1CCN2C3=CC=CC=C3N=C2NC(=O)C4=CC(=CC=C4)[N+](=O)[O-] [IRAK-1-4 Inhibitor I]
# How it was run: (§1)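 For each measurement, 10 μM compound was applied for 30 min to K562 cells at 2×10^6 cells/mL. Aliquots were heated for 3 min across 48°C-58°C, pooled, and extracted in PBS with 0.5% NP-40 at 4°C; the supernatant after 21,000xg for 90 min was soluble protein. This was quantified by TMTpro 16plex LC-MS/MS with channel sums equalised, and thermal stability was reported relative to control samples from duplicates, on a log2 fold-change scale.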
# ibrutinib = compound: C=CC(=O)N1CCC[C@@H](n2nc(-c3ccc(Oc4ccccc4)cc3)c3c(N)ncnc32)C1 [ibrutinib]
# How it was run: as §1
# [1] = compound: CC(=O)c1cnc2ccc(-c3cc(Cl)c(O)c(Cl)c3)nc2c1N[C@H]1CC[C@H](CN(C)C)CC1
# How it was run: as §1
# ralimetinib = compound: CC(C)(C)Cn1c(N)nc2ccc(-c3[nH]c(C(C)(C)C)nc3-c3ccc(F)cc3)nc21 [ralimetinib]
# How it was run: as §1
# [2] = compound: CC(C)(O)CC(=O)NCCn1ccc2ncnc(Nc3ccc(Oc4cccc(C(F)(F)F)c4)c(Cl)c3)c21
# How it was run: as §1
# [3] = compound: CC(C)C1=C2N=C(C=C(N2N=C1)NCC3=CC=CC=C3)NCCCCCCN
# How it was run: as §1
# [4] = compound: CC(C)C[C@@H](C=O)NC(=O)[C@H](CC(C)C)NC(=O)[C@H](CC(C)C)NC(=O)OCc1ccccc1
# How it was run: as §1
# pinometostat = compound: CC(C)N(C[C@H]1O[C@@H](n2cnc3c(N)ncnc32)[C@H](O)[C@@H]1O)[C@H]1C[C@@H](CCc2nc3cc(C(C)(C)C)ccc3[nH]2)C1 [pinometostat]
# How it was run: as §1
# [5] = compound: CC1=C(C(CC(=O)N1)C2=CC=C(C=C2)C(F)(F)F)C(=O)NC3=C(C=C4C(=C3)C=NN4)F
# How it was run: as §1
# [6] = compound: CC1=C(C2=C(C=C1)C(=O)C3=CC=CC=C3N2CCCN)C
# How it was run: as §1
# Chain of UniProt Q16864 (Q16864 whole entry, looked up): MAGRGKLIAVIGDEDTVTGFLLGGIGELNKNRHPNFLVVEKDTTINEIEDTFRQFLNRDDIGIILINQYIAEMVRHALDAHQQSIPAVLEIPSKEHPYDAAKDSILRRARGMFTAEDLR
# Chain of UniProt O43823 (O43823 whole entry, looked up): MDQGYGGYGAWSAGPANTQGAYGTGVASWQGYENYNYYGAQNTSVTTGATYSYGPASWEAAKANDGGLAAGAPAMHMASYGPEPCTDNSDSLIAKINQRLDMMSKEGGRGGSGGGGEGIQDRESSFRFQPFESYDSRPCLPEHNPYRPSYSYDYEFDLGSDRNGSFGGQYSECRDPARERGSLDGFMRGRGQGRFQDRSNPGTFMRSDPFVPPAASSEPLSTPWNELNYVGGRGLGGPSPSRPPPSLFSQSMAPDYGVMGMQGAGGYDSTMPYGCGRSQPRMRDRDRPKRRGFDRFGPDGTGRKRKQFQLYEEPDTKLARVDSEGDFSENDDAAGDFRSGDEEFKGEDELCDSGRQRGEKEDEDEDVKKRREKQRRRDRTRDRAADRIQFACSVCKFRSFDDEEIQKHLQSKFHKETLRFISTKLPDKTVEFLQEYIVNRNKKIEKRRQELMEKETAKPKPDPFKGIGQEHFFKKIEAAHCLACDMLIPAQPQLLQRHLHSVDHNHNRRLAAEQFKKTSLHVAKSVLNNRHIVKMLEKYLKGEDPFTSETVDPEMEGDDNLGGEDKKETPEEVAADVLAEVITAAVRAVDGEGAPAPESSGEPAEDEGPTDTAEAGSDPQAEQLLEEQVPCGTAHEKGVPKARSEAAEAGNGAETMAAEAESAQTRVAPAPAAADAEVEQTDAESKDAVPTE
# Chain of UniProt P31751 (P31751 whole entry, looked up): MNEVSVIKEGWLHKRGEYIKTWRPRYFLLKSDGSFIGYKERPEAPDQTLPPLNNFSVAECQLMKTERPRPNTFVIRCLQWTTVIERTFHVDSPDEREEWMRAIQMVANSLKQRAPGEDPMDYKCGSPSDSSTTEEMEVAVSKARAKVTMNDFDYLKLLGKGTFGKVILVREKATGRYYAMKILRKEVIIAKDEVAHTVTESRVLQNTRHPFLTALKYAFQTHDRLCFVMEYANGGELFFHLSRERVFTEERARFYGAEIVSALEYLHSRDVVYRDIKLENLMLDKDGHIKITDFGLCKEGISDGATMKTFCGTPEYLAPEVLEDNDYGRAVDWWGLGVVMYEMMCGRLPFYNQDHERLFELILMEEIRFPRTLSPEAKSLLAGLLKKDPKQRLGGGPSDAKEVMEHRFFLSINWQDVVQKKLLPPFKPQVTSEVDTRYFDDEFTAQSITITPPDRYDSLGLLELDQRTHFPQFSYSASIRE
# Chain of UniProt O00116 (O00116 whole entry, looked up): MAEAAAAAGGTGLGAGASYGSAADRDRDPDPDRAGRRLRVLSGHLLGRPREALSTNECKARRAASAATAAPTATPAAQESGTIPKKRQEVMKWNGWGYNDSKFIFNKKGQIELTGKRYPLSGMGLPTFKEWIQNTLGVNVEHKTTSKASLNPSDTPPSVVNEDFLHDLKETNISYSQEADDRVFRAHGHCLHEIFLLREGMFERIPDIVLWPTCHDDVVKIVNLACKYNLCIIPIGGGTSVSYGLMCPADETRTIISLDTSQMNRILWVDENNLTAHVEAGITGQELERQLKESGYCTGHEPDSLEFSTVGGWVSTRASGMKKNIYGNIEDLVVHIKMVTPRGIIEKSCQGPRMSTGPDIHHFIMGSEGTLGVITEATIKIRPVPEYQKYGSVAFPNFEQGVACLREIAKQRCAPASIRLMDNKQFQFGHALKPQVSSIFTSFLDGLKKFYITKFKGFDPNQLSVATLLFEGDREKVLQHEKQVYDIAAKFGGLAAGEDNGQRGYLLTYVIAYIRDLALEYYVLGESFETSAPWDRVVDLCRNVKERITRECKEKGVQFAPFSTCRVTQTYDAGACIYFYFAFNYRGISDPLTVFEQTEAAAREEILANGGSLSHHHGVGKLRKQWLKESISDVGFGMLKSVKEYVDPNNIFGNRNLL
# Chain of UniProt Q9H845 (Q9H845 whole entry, looked up): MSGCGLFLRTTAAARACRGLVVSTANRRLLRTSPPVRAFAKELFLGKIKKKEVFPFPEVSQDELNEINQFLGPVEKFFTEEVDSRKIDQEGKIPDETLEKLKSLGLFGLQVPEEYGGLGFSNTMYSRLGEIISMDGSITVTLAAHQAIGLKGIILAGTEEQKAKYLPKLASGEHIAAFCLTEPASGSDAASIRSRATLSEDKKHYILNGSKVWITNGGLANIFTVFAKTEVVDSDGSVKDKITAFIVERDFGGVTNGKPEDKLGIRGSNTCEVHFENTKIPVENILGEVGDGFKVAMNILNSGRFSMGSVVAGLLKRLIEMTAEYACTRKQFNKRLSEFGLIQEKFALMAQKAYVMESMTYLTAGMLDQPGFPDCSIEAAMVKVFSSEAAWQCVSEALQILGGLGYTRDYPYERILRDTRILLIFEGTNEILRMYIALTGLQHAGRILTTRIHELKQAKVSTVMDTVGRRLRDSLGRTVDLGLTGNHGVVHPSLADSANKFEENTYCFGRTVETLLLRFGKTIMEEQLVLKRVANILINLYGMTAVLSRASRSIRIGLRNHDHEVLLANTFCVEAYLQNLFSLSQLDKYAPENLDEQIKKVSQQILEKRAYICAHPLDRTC
# Chain of UniProt Q9Y2Y0 (Q9Y2Y0 whole entry, looked up): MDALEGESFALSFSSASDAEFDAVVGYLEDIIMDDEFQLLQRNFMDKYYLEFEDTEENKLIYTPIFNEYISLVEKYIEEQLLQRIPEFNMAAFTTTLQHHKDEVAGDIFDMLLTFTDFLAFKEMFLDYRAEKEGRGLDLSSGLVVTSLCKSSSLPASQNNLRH
# Chain of UniProt P49748 (P49748 whole entry, looked up): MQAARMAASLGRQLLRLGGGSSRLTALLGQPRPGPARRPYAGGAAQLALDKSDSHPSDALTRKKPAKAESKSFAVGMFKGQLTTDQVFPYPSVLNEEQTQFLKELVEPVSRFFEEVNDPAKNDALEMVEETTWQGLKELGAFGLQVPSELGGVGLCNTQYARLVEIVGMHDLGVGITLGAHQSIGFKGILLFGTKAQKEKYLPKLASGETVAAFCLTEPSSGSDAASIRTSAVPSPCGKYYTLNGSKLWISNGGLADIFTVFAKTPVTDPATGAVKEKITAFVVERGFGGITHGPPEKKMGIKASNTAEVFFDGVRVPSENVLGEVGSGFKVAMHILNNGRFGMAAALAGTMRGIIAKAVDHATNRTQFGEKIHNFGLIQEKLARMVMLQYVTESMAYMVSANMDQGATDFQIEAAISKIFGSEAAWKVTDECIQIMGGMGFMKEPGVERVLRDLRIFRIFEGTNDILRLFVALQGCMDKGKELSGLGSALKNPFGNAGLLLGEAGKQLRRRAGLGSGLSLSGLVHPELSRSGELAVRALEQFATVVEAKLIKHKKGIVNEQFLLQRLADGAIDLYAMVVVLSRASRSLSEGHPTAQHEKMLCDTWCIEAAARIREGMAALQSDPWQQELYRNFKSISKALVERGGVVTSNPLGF
# Chain of UniProt O43861 (O43861 whole entry, looked up): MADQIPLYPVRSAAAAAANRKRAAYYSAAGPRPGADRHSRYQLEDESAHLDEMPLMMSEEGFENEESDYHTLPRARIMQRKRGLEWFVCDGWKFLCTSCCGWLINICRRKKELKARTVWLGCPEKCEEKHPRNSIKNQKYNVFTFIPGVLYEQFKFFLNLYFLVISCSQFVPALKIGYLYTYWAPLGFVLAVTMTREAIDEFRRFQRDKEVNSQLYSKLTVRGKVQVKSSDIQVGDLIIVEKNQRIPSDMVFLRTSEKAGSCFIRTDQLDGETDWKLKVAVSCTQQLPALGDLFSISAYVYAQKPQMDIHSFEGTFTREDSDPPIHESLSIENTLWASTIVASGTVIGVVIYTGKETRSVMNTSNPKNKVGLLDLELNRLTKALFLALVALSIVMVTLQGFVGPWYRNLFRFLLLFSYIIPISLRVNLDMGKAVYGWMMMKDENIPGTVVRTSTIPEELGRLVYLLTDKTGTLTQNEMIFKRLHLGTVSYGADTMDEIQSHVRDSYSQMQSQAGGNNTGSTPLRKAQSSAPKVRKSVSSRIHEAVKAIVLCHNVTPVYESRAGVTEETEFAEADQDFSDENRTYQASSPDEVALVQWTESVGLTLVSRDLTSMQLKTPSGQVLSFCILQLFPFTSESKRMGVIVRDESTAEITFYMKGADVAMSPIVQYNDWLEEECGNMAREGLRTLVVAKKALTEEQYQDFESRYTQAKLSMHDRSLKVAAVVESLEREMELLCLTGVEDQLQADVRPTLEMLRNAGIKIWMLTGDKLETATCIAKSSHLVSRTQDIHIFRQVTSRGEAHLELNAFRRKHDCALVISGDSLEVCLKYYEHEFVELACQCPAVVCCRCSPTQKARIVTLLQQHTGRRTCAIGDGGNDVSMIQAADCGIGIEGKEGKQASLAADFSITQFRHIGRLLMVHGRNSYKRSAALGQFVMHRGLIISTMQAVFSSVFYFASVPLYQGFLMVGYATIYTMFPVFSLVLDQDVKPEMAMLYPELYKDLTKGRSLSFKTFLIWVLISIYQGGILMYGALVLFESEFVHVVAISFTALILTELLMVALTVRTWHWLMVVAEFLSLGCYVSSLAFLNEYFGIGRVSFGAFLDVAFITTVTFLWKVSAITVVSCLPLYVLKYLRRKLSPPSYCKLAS
# Chain of UniProt P42330 (P42330 whole entry, looked up): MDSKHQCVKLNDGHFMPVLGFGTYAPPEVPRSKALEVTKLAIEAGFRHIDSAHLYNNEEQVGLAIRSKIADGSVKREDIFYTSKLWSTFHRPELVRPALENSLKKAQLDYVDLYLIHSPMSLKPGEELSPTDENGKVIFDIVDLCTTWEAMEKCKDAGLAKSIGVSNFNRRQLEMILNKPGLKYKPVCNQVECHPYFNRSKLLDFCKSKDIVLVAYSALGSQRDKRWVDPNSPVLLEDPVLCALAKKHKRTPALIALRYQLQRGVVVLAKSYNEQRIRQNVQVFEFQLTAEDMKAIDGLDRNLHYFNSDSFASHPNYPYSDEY
Target,log2 fold change (IRAK-1-4 Inhibitor I),log2 fold change (ibrutinib),log2 fold change [1],log2 fold change (ralimetinib),log2 fold change [2],log2 fold change [3],log2 fold change [4],log2 fold change (pinometostat),log2 fold change [5],log2 fold change [6]
ATL2 (UniProt Q8NHH9),0.011,0.006,-0.058,-0.116,-0.087,0.054,-0.001,0.035,-0.016,0.169
ARL2BP (UniProt Q9Y2Y0),-0.053,-0.009,0.03,0.01,-0.127,-0.269,-0.011,-0.037,-0.002,-0.028
ABHD16A (UniProt O95870),-0.039,0.043,-0.026,0.047,0.361 (active),0.656 (active),0.064,-0.009,-0.064,0.012
AKR1C3 (UniProt P42330),0.072,-0.108,0.015,0.085,0.265,0.025,-0.149,-0.069,-0.064,-0.049
ACIN1 (UniProt Q9UKV3),-0.052,0.004,-0.155,0.063,0.043,-0.022,-0.026,-0.006,-0.017,-0.369 (active)
ANKZF1 (UniProt Q9H8Y5),-0.052,0.031,-0.19,0.189,0,-0.065,0.192,0.136,0.034,-0.069
ACSM3 (UniProt Q53FZ2),0,-0.021,-0.11,-0.003,-0.397 (active),-0.155,-0.086,0.046,-0.001,0.041
ARFIP1 (UniProt P53367),-0.034,-0.117,-0.075,-0.104,-0.031,-0.011,-0.029,0.006,0.014,0.164
AHCYL1 (UniProt O43865),0.035,0.062,0.337 (active),0.008,-0.016,0.014,0.001,-0.048,-0.033,-0.004
AUP1 (UniProt Q9Y679),0.035,-0.026,0.003,0.007,-0.164,-0.482 (active),-0.033,0.011,-0.036,0.08
BST2 (UniProt Q10589),-0.004,0,-0.109,0.033,0.025,-0.108,0.12,-0.006,0.026,0.017
ACAD9 (UniProt Q9H845),0.01,0.005,-0.041,-0.034,0.007,0.002,-0.036,-0.028,-0.012,0.028
ACADVL isoform 3 (UniProt P49748),0.038,-0.002,0.005,-0.015,-0.016,-0.013,-0.025,-0.067,-0.032,0.002
ATP9B (UniProt O43861),0.061,-0.068,-0.034,-0.077,-0.054,-0.071,-0.024,-0.064,-0.004,0.003
ARHGAP1 (UniProt Q07960),0.025,-0.014,-0.049,-0.022,-0.014,0.162,0.023,0,-0.011,-0.014
ANXA5 (UniProt P08758),-0.013,-0.05,-0.019,-0.018,-0.006,-0.069,0.017,-0.026,0,0.032
BCLAF1 (UniProt Q9NYF8),-0.265,0.016,-0.503 (active),0.124,0.094,-0.353,-0.027,-0.039,0.021,-0.076
AMFR (UniProt Q9UKV5),-0.083,-0.039,0.07,0.117,-0.034,-0.375 (active),0.12,0.077,-0.011,0.019
AKAP8L (UniProt Q9ULX6),-0.076,-0.001,-0.128,0.091,-0.091,-0.299,0.106,-0.018,0.024,-0.34
ALDH2 (UniProt P05091),0.005,0.002,-0.005,-0.086,-0.037,0.018,-0.032,-0.034,-0.046,0.063
AKAP8 (UniProt O43823),0.058,0.002,-0.205,-0.018,-0.097,0.019,0.054,0.003,0.056,-0.113
ATG9A (UniProt Q7Z3C6),0,0.081,-0.091,-0.023,-0.056,-0.176,0.06,0.015,-0.003,0.038
AKR1C2 (UniProt P52895),-0.218,0.006,-0.043,-0.015,0.099,-0.16,-0.043,0.049,0.008,-0.063
ATP6V1F isoform 2 (UniProt Q16864),0.053,-0.003,-0.189,-0.054,-0.132,-0.024,-0.059,-0.009,0.039,0.253
AGPS (UniProt O00116),0.025,-0.005,-0.028,0.007,-0.008,-0.123,-0.025,-0.041,-0.025,0.031
B4GALNT1 (UniProt Q00973),0.01,-0.159,-0.188,-0.129,0.017,0.038,0.052,-0.101,-0.119,0.057
ATXN7L3 isoform 2 (UniProt Q14CW9),0.114,0.147,0.027,0.036,–,0.066,-0.053,0.093,0.018,–
AKT2 (UniProt P31751),-0.013,-0.033,-0.039,-0.015,-0.027,-0.179,0,-0.016,0.023,-0.011
BRAP (UniProt Q7Z569),-0.032,-0.066,-0.018,0.16,-0.016,-0.11,-0.093,0.033,0.026,0.263 (active)

# Reference: the supplement of paper PMC10849652
